According to PubChem BioAssay (NCI):
The panel holds about 83,000 compounds, 20% with a hit somewhere; the sample as a whole holds those more often.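 Each cell line was grown in a 96-well plate and treated with one concentration of compound for 48 hours. Values below 10 were considered active.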 Unmarked numbers belong to inactive results. The source made the active and inactive calls.

Tests used:
Assay in all cases: NCI-60 one-dose screen, 48 h (100 = growth as untreated, 0 = no growth, -100 = all killed)
Settings in all cases: 10 µM unless noted
NCI-H23 lung = test system: NCI-H23 lung
NCI-H322M lung = test system: NCI-H322M lung
HOP-62 NSCLC = test system: HOP-62 NSCLC
NCI-H460 lung = test system: NCI-H460 lung
HOP-92 NSCLC = test system: HOP-92 NSCLC
NCI-H522 lung = test system: NCI-H522 lung
A549/ATCC NSCLC = test system: A549/ATCC NSCLC
786-0 renal = test system: 786-0 renal
COLO 205 colon = test system: COLO 205 colon
DU-145 prostate = test system: DU-145 prostate
K-562 leukemia = test system: K-562 leukemia
MALME-3M melanoma = test system: MALME-3M melanoma
MDA-MB-231 breast = test system: MDA-MB-231 breast
RXF 393 renal = test system: RXF 393 renal
SF-268 CNS = test system: SF-268 CNS
SF-295 CNS = test system: SF-295 CNS
SF-539 CNS = test system: SF-539 CNS
UACC-257 melanoma = test system: UACC-257 melanoma
M14 melanoma = test system: M14 melanoma

Structure (SMILES) | growth (NCI-H23 lung) | growth (NCI-H322M lung) [%] | growth (HOP-62 NSCLC) [%] | growth (NCI-H460 lung) | growth (HOP-92 NSCLC) | growth (NCI-H522 lung) | growth (A549/ATCC NSCLC) | growth (786-0 renal) | growth (COLO 205 colon) | growth (DU-145 prostate) [%] | growth (K-562 leukemia) | growth (MALME-3M melanoma) | growth (MDA-MB-231 breast) | growth (RXF 393 renal) | growth (SF-268 CNS) [%] | growth (SF-295 CNS) | growth (SF-539 CNS) | growth (UACC-257 melanoma) [%] | growth (M14 melanoma)
CN1CCN(CCOc2ccc(-c3cnc4c(-c5cccc(F)c5)cnn4c3)cc2)CC1 | 62.6% | 89.8 | 90 | 1.99% (active) | 24.8% | 82% | 49.4% | 57% | 32.4% | 71.8 | -33.6% (active) | 60.6% | 47.7% | 66.3% | 80.4 | 79.6% | 70.6% | 67.1 | 2.02% (active)
CCCCCCCCNc1cccc2c1C(=O)c1ccccc1C2=O | 102% | 101 | 115 | 101% | 109% | 81.3% | 91.7% | 104% | 116% | 112 | 97.2% | 108% | 96.1% | 100% | 94.9 | 112% | 121% | 98.2 | 107%
N#CC1=C(N)Oc2c(c(N)nn2-c2ccccc2)C1c1ccc(Cl)cc1Cl (configuration not stated) | 103% | 104 | 92.8 |  | 86.9% | 90.5% | 108% | 102% | 120% | 105 | 89.6% | 104% | 97.4% | 109% | 92 | 106% | 94.3% | 104 | 96.7%
CC(C)(C)CC(C)(C)c1ccc(OCCOCC[N+](C)(C)CC(=O)[O-])cc1 | 108% | 111 | 106 | 110% | 105% | 103% | 101% | 106% | 105% | 114 | 105% | 102% | 112% | 134% | 109 |  | 104% | 100 | 104%
Nc1c(Cl)cc(N=Nc2ccccc2)cc1Cl | 88% | 86.7 | 91.4 | 65.1% | 57.7% | 96.8% | 88.2% | 101% | 97.5% | 101 | 92.5% |  | 84.2% | 108% | 102 | 89.7% | 103% | 100 | 105%
c1ccc2c(-c3nc(-c4c[nH]c5ncccc45)cs3)c[nH]c2c1 | 97.5% | 91.1 | 83.2 | 115% | 65.7% | 85.2% | 100% | 93.4% | 66.3% | 112 | 106% |  | 79.9% | 116% | 111 | 119% | 99.3% | 109 | 99.8%
Cc1ccc(-c2ccc(Nc3ccccc3)nn2)cc1S(N)(=O)=O | 96.2% | 108 | 107 | 82.9% | 98.9% | 96.1% | 79.4% | 103% | 96% | 85.2 | 21.3% | 73.5% | 89.2% | 91.8% | 97.4 |  | 82.3% | 96.4 | 83.2%
C=C(C)[C@@H]1CC[C@]2(C=NCCCNCCCCNCCCN)CC[C@]3(C)[C@H](CC[C@@H]4[C@@]5(C)CCCNC(C)(C)[C@@H]5CC[C@]43C)[C@@H]12 | 82.5% | 100 | 92.9 | 91.7% | 92.4% | 99.6% | 88.8% | 107% | 79.1% | 101 | 20.1% | 103% | 104% | 110% | 102 | 91.2% | 95.3% | 107 | 98.5%
COC(=O)[C@]12CC[C@@H](C)[C@H](C)[C@@H]1C1=CC(=O)[C@@H]3[C@@]4(C)C[C@@H](O)[C@H](O)[C@@]5(C)COC(=C45)C[C@@]3(C)[C@]1(C)CC2 | 76.9% | 88.4 | 50.8 | 34.6% | 45.6% | 51% | 41.6% | 78.5% | 40.8% | 92.7 | 14.2% | 68% | 45.8% | 63.1% | 80.8 | 61.3% | 54.1% |  | 27.4%
C=C(C)[C@@H]1CC[C@]2(C(=O)N3CCN(CC)CC3)CC[C@]3(C)[C@H](CC[C@@H]4[C@@](C)(CCC(=O)N5CCN(CC)CC5)[C@H](C(=C)C)CC[C@]43C)[C@@H]12 | 74.4% | 89 | 88.7 | 25.1% | 52.2% | 77.9% | 57.4% | 0.392% (active) | 61.1% | 70.8 | 30.4% | 43.2% | 58.6% | 48.8% | 76.9 | 47.8% | 66% | 18.6 | 35.8%
COc1cc(/C=C/c2cc(/C=C/c3ccc(O)c(OC)c3)n(-c3ccc(Cl)cc3)c(=O)n2)ccc1O | 93.7% | 82 | 90.1 | 92.3% |  | 91.3% | 98.1% | 92.6% | 91.3% | 91.7 | 72.6% | 100% | 60.3% | 90.7% | 76.1 | 97.3% | 78.1% | 97 | 88.3%
COC(=O)[C@]12CC[C@@H](C)[C@H](C)[C@@H]1C1=CC[C@@H]3[C@@]4(C)C[C@@H](O)OC[C@](C)(C=O)C4C(=O)C[C@@]3(C)[C@]1(C)CC2 (some centres not stated) | 5.09% (active) | 27.6 | 13 | -13% (active) | -28.6% (active) | -41.9% (active) | 7.39% (active) | 2.91% (active) | -94.4% (active) | 14.5 | 3.89% (active) | -8.79% (active) | -14.9% (active) | -7.01% (active) | 34.9 | 1.62% (active) | 7.45% (active) |  | 6.13% (active)
O=C1C=Cc2ncccc2C1=O | 70% | 97.7 | 99.7 | 111% | 97% | 88.8% |  | 103% | 54% | 78.9 | 0.688% (active) | 89.9% |  | 106% | 97 | 102% | 86.3% | 88.1 | 95.5%
